Measurements: ChEMBL document CHEMBL3988442, “University of Dundee, Small-Polar-MMV Screening Library” (2021)
Out of some 48,000 compounds screened, about 13,000 (27%) showed an effect of 50% or more. The list shows a part of the results.

Tested on: Wolbachia pipientis
Assay: Anti-Wolbachia Cell-Based Screen
Assay type: functional
Set-up: scale not given: in the data most compounds retested in dose-response had high values
Settings: 5 µM

| Compound | Percent Effect |
| --- | --- |
| Cc1ccc(OCC(O)CNC(=O)C2(c3ccc(F)cc3)CC2)cc1 (centres undefined) | -8.798% |
| CC(C)=CCC1(CO)CCCN(S(C)(=O)=O)C1 (centres undefined) | -9.202% |
| CCN(Cc1nc(COC)no1)C(=O)CCNC(=O)c1ccccc1F | -2.73% |
| Cc1cn2c(n1)CCC(NC(=O)c1csc(C(C)C)n1)C2 (centres undefined) | 134.7% |
| FC(F)(F)c1cccc(C2(CNCc3ccncc3)CCOCC2)c1 | -7.872% |
| CNC(=O)NC(=O)C(C)N1CCN(C2CCCC2)CC1 (centres undefined) | -18% |
| Cc1sc2ncnc(N3CCCC3Cn3cccn3)c2c1C (centres undefined) | 126.3% |
| Cc1cc(=O)[nH]c(=O)n1Cc1ccccc1 | -6.606% |
| O=S(=O)(c1cccs1)N1CCCCC1c1ccn[nH]1 (centres undefined) | 120.2% |
| CN(C)S(=O)(=O)N1CCC2(COCc3cnc(-c4ccccc4)nc32)C1 (centres undefined) | 7.187% |
| CCn1ncc2c1C(COC)CN(Cc1ccco1)C2 (centres undefined) | 102.5% |
| O=C(Nc1cccs1)N(CCO)CCOCC(F)(F)F | 5.099% |
| COc1cccc(N2CCN(Cc3cc(C)cc(F)c3)CC2=O)c1 | 130.9% |
| Cc1noc(C)c1CNS(=O)(=O)N(C)Cc1ccc(Cl)cc1 | -11.55% |
| Cc1nc(CCNc2ccc(-c3nc(C)c(C)c(=O)[nH]3)cn2)cs1 | 1.722% |
| CC(=O)N1Cc2ccccc2CC1C(=O)Nc1ccc(C)cn1 (centres undefined) | -8.335% |
| Cc1nc(C2CCCN2CC(=O)Nc2c(C)nn(C)c2C)no1 (centres undefined) | -17.15% |
| Cc1cc(C(=O)N2CCC(Nc3cccnn3)CC2)no1 | 29.64% |
| O=C(C1CN(c2ncc(F)cn2)CC12CCOCC2)N1CCOCC1 (centres undefined) | -0.101% |
| O=C(CCc1ccccc1)N1CCCCC1Cn1cccn1 (centres undefined) | 99.73% |
| CN1CCN(C2CCN(CCOc3ccccc3F)CC2)C1=O | 107.7% |
| COc1cccc2c1OCC(CNC(=O)Cc1cnccn1)C2 (centres undefined) | -6.368% |
| O=C(c1ccncc1)N1CCCC(c2cc(C(F)F)n3ncnc3n2)C1 (centres undefined) | 88.08% |
| O=c1[nH]c(N2CCCCC2)nc2nccc(-c3ccc4c(c3)OCO4)c12 | 81.44% |
| Cc1noc([C@@H]2C[C@H]3OCC[C@H]3N(CC3CCCC3)C2)n1.O=C(O)C(F)(F)F | -10.41% |

| Compound | Percent Effect |
| --- | --- |
| O=C(C1CC=CC1)N1CCC2(CC1)CN(Cc1ccccn1)CCO2 | -14.52% |
| Cc1cc(C(=O)N2CCC(N3CCNC3=O)CC2)nn1C(C)(C)C | -1.395% |
| CCc1noc(CN(C)C(=O)C2COc3ccccc3C2)n1 (centres undefined) | 19.12% |
| O=C(c1ccc2c(c1)CCCC2)N1CCn2ncnc2C1 | 90.14% |
| O=C(CN(Cc1cccnc1)CC1CCCO1)Nc1ccc(F)cc1 (centres undefined) | -1.761% |
| COc1ccc(F)c(NCC(C)(C)S(C)(=O)=O)c1 | 34.79% |
| CCCC(=O)NCc1ccc(N2CCCCC2)cc1 | -2.635% |
| O=C(C1CCS(=O)(=O)C1)N1CCC(=Cc2cccc(F)c2)CC1 (centres undefined) | 0.7274% |
| CCCC(O)CNc1cncc(Br)c1 (centres undefined) | -5% |
| N#Cc1ccccc1OCCN1CCCC1Cn1cccn1 (centres undefined) | 7.756% |
| Cc1ccccc1C(C(=O)N1CCN(C(=O)c2ccc[nH]2)CC1)N(C)C (centres undefined) | 2.077% |
| Cc1cnn(CC2CCCN2C(=O)CCc2c(C)nn(C)c2C)c1 (centres undefined) | 103.1% |
| NC(=O)Cn1ccc(NC(=O)C2(c3cccc(F)c3)CCC2)n1 | -8.022% |
| O=S(=O)(C1CC1)N1CCC2(CC1)CC(Oc1ccccn1)CO2 (centres undefined) | -5.73% |
| CCN1CCC(CC(=O)N2CCN(c3ccccc3OC)CC2C)CC1 (centres undefined) | 10.24% |
| CC(C)CC(=O)N1CC(=O)c2sc(Nc3ccc(C#N)cc3)nc2C1 | 99.17% |
| CSCCC(C)NC(=O)c1cccc(-c2n[nH]c(C)n2)c1 (centres undefined) | -6.222% |
| Cc1ccc(OCC(=O)NCc2ccccc2F)nc1 | -9.663% |
| CCN(CCn1cccn1)Cc1nc(-c2ccc(F)cc2)oc1C | 16.6% |
| Cn1cnc(S(=O)(=O)NCCCN2CCCCCC2)c1Cl | 0.4653% |
| CN(C)S(=O)(=O)NCc1cccnc1Oc1ccccc1F | -2.54% |
| Cc1cc(C(=O)NS(C)(=O)=O)ccc1I | 1.042% |
| Cc1cc(CNc2ccnn2CC(C)C)ccc1-n1cncn1 | -23.25% |
| COc1ccc(N2CCN(C(=O)CCn3nnnc3C)CC2(C)C)cc1 | 5.117% |
| CCC(C)[C@H](NC(=O)c1cc(Br)ccc1-n1cnnn1)C(=O)OC (some centres undefined) | 6.622% |

| Compound | Percent Effect |
| --- | --- |
| CS(=O)(=O)N1CCOC2(CCN(c3ncccn3)CC2)c2ccccc21 | -2.489% |
| Cc1cc(C)nc(NC2CCC(=O)N(C)C2)n1 (centres undefined) | -12.68% |
| CCc1ncc(C(=O)N(CC)CCOC)cn1 | -25.3% |
| Cc1cc(N(C)C)cc(C2CCN(S(=O)(=O)c3cccnc3)C2)n1 (centres undefined) | 129.7% |
| Cc1nn(Cc2ccc(F)cc2)c2[nH]nc(N)c12 | 12.93% |
| CC(C)=CCN1C[C@H]2CC[C@@H]1CN(C(=O)c1ccc3c(c1)OCO3)C2 | 36% |
| COc1ccc(NC(=O)C2CCCO2)cc1OCc1cccnc1 (centres undefined) | 5.381% |
| CCn1cnnc1CCNC(=O)c1ccc(Br)cc1F | -14.54% |
| O=C1CCNc2ncc(-c3ccccc3Cl)cc2CN1C1CC1 | 75.8% |
| O=C(Nc1ccc(-c2csnn2)cc1)N1CCC(N2CCCC2)C1 (centres undefined) | 0.9% |
| CN(Cc1ccc(Cl)cc1)S(=O)(=O)N(C)Cc1cnn(C)c1 | -1.179% |
| CO[C@@H]1CN(c2ccccc2)S(=O)(=O)[C@@]12CCN(Cc1cncs1)C2 | 104.5% |
| N#Cc1cccc(S(=O)(=O)N2CC(CC(=O)O)c3ccccc32)c1 (centres undefined) | -2.78% |
| NC(=O)c1cccc(CCNCc2cccs2)c1 | 0.5417% |
| CN(Cc1cccnc1)[C@@H]1CN(C(=O)NC2CC2)[C@@H]2CCCO[C@H]12.O=C(O)C(F)(F)F.O=C(O)C(F)(F)F | 101% |
| Cc1ccc(-c2cn[nH]c2C2CCCN(c3ncccn3)C2)cc1 (centres undefined) | -14.2% |
| CN(C)C(=O)N[C@H]1CN(C2CCOCC2)[C@@H]2CCCO[C@H]12.O=C(O)C(F)(F)F | 16.52% |
| O=C1N(Cc2cccnc2)C[C@H]2CN(S(=O)(=O)c3ccccc3)CCN12 | -1.281% |
| Cc1noc(C)c1S(=O)(=O)N1C[C@@H](C(=O)O)[C@H](c2ccccn2)C1 | -14.24% |
| CCOC(=O)CNC(=O)N1CCOC(Cc2ccc(OC)cc2)C1 (centres undefined) | -5.818% |
| Cc1ncsc1C(=O)N(Cc1cccnc1)C1CC1 | 11.29% |
| CC(c1cc(F)ccc1F)N1CCN(C(=O)c2ccc(=O)[nH]c2)CC1 (centres undefined) | -31.75% |
| CN(C)S(=O)(=O)NCc1cccnc1Oc1ccc(F)c(F)c1 | -7.83% |
| O=C1NCCN(C(=O)CN2CCOC2=O)C1c1cccc(F)c1 (centres undefined) | 1.4% |
| COc1nc(N2CCN(C(C)=O)CC2)ncc1Br | -6.459% |

| Compound | Percent Effect |
| --- | --- |
| COCc1cccc(NC(=O)NCc2ncc(C)c(OC)c2C)c1 | -10.08% |
| Cc1cc(C(=O)N2CCC(NC(=O)c3cccnc3)CC2)c(C)o1 | -8.9% |
| COc1c(C)cnc(CNC(=O)c2cnc3onc(C)c3c2)c1C | 104.5% |
| CC(C(=O)N1CCN(C(=O)c2ccc(F)cc2F)CC1)n1ccnc1 (centres undefined) | -6.751% |
| Cn1ccc2ccc(C(=O)N3CCC[C@H]3C(=O)N3CCOCC3)cc21 | 12.68% |
| CC(C)N(CCO)C(=O)C1CCC(=O)N(CCc2cccc(F)c2)C1 (centres undefined) | 8.608% |
| Cc1cnccc1-c1cnn(CCNC(=O)c2ccccn2)c1C1CC1.Cl | 221.9% |
| Cn1cc(-c2ncc3c(c2C(=O)O)CCN(Cc2ccccn2)C3)cn1.O=C(O)C(F)(F)F.O=C(O)C(F)(F)F | 106.1% |
| Cc1ccc2c(-c3nc4c([nH]3)CCNC4C(=O)O)cccc2n1 (centres undefined) | 0.6964% |
| c1ccc(C2(NCC3CNc4ccnn4C3)CCC2)cc1 (centres undefined) | 81.61% |
| Cc1ncn(-c2cc(N3CCN(S(C)(=O)=O)CC3)ncn2)c1C | -0.4612% |
| COC(=O)CCNC(=O)c1ccc(OCc2ccccc2)nc1 | 0.7688% |
| Cc1nc(C(C)NC(=O)NCc2nccn2CC(C)C)cs1 (centres undefined) | -2.713% |
| CCO[C@H]1CC[C@H]2[C@@H]1OCCN2C(=O)COc1ccccc1 | 94.92% |
| CC(C)(C)n1ncc2c(=O)n(CC(=O)NCc3ccccc3Cl)cnc21 | 3.164% |
| CCc1nc(Cn2nc(C3CCNCC3)n(-c3ccccc3)c2=O)cs1 | 10.87% |
| COCCC1(CO)CCCN(Cc2cc(C(F)(F)F)ccc2F)C1 (centres undefined) | 0.6502% |
| Cc1ccc(CN2CCc3nnc(COCCN(C)C)n3CC2)o1.O=C(O)C(F)(F)F.O=C(O)C(F)(F)F | 95.05% |
| CC(=O)N1N=C(c2cccs2)OC1C(=O)Nc1ccc(C)cc1 (centres undefined) | 119.7% |
| Cn1ncc2c(=O)[nH]c(CN3CCCC3Cc3ccccc3)nc21 (centres undefined) | -2.22% |
| CCOc1ccc(OCC(O)CN2CCN(S(C)(=O)=O)CC2)cc1 (centres undefined) | 152.9% |
| CC(=O)N1CCC2(CC1)CN(C)CC[C@H]2C(F)(F)F.Cl | -1.973% |
| Cc1cc(C(=O)NCC2(C(N)=O)CCOCC2)nn1C(C)(C)C | 9.321% |
| CCC(Nc1nc(C(C)C)nc2c1cnn2C)c1ccc(O)cc1 (centres undefined) | -13.26% |
